Sampled rows, rich in hits. Any-hit rate of the full collection: about 1.9%.
aSyn rescue: qHTS of alpha-syn Inhibitors. Yeast expressing alpha-synuclein, growth rescue, BacTiter-Glo, 24 h. Potency, µM (doses to about 46.1 µM), inactives show top-dose growth rescue (activation), hits mostly activators. 0.14% of 370,000 active. AID 652106, 2013; note: potency is the fitted concentration of half-maximal effect; % of control where 0% means no effect; nearly all actives have a fitted effect of over 65% in size
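Screening used galactose-induced yeast with toxic alpha-synuclein levels, exposed to compound for 24 hr at 30 deg C. Cell growth, read with BacTiter-Glo luminescence, gave the measured signal.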
Abeta yeast res: qHTS for compounds that reverse cellular toxicity of Amyloid beta (A-beta) peptide in yeast: Primary Screen; yeast expressing A-beta42, growth rescue, OD600, 48 h; response scale: 0% DMSO, 100% iron-clioquinol control; 0.063% of 410,000 active; Potency, µM (top dose mostly 46.1 µM), actives largely listed as activators; note: potency is the fitted concentration of half-maximal effect; nearly all actives have a fitted effect of over 55% in size
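Growth rescue measured by 600 nm absorbance after 48 h yeast culture at 30 C with compound. Values normalized between DMSO and an equimolar ferric chloride plus clioquinol control.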
LDHA inh: qHTS assay for inhibitors of human lactate dehydrogenase; 0.15% of 480,000 active; L-lactate dehydrogenase A chain (Homo sapiens), P00338; purified LDHA, NADH/diaphorase-resazurin fluorescence; stronger effect = lower value; activity change, % (values are at about 110 or 230 µM); in the data active = activity change below about -30%; inconclusive = mostly about -25% to -30%;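 note: plate controls were DMSO wells for no effect and wells without enzyme for full effect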
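Human LDH5 at 2 nM final in Tris HCl pH 7.4 with 0.06 mM NADH and 0.2 mM pyruvate, reacted 5 minutes at room temperature. Remaining NADH coupled via diaphorase/resazurin; resorufin fluorescence read at 0 and 20 minutes, normalized to enzyme-free and DMSO wells.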
TDP43 rescue: qHTS of TDP-43 Inhibitors. TDP-43 expressing yeast growth rescue, BacTiter-Glo, 24 h. Potency, µM (top dose mostly 46.1 µM), without a hit: at the top dose growth rescue (activation), usual class: activators. 1.8% of 410,000 active; note: potency is the fitted concentration of half-maximal effect; % of control where 0% means no effect; nearly all actives have a fitted effect of over 50% in size
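Readout is BacTiter-Glo luminescence of cell growth, so inhibitors register as activators. TDP-43-expressing yeast at OD600=0.02 in galactose medium, after raffinose pregrowth to mid-log, were incubated with compound for 24 hr at 30 deg C.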
PTHR1 ag: qHTS for PTHR1 Agonists: Primary Screen; HEK293 GP2 PTHR1 cells, GloSensor cAMP luminescence, 1 h; Potency, µM (series often up to 115 µM), inactives show top-dose activation, actives largely listed as activators; 0.075% of 410,000 active; AID 743266, 2014; note: potency is the fitted concentration of half-maximal effect; nearly all actives have a fitted effect of over 55% in size
Target sequence (Q03431 whole entry, looked up): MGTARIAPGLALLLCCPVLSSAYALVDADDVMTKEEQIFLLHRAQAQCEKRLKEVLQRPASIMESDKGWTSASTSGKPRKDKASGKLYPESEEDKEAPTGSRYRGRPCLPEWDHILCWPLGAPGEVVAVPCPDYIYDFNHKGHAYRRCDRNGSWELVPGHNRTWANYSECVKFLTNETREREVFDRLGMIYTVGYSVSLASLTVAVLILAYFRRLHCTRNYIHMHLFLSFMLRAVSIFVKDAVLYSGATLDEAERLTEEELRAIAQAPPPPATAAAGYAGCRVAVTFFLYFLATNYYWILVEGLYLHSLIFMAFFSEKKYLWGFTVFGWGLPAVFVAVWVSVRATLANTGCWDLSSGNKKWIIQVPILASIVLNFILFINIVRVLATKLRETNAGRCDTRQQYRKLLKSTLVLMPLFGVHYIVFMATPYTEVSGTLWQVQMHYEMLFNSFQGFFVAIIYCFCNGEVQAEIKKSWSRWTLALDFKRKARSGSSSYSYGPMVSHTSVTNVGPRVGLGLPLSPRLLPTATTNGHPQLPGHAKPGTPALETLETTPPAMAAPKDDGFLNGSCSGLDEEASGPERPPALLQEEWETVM
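HEK-293-derived GP2 cells expressing PTHR1 and a GloSensor cAMP reporter, 3,000/well, plated overnight, given luciferin plus IBMX (each 0.5 mM as added) for 1 h at 37 °C, then compound for 1 h at 37 °C. Luminescence was read after 15 min at room temperature.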
FUS yeast rescue: qHTS for Suppressors of FUS Proteinopathy: Primary screen using FUS-linked yeast assay; S. cerevisiae FUS-expressing, growth rescue, OD600, 24 h; Potency, µM (doses to about 76.6 µM), actives largely listed as activators; 0.24% of 390,000 active; AID 1347120, 2019;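 note: potency is the fitted concentration of half-maximal effect; plate controls were DMSO vehicle for no effect and reference control for full effect; nearly all actives have a fitted effect of over 55% in size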
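Absorbance at 600 nm, taken 24hr after compound addition, measured rescue of FUS-yeast growth at 30C. Induction used 2% galactose with seeding at OD 0.005. Controls: CP55940 from 92uM final, DMSO only.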
The depositor's hits bear a star; i = inactive; ? = inconclusive; . = no result given; [ ] = remark or other dose. Unless noted, calls come from the whole dose curve; as a rule, active = well fitted curve in the direction sought with a large enough effect; inconclusive = small, poorly fitted or top-dose-only effect, or another doubt; inactive = no such curve, though single readings can be large; an effect the other way counts as inactive or inconclusive.

SMILES | aSyn rescue | Abeta yeast res | LDHA inh | TDP43 rescue | PTHR1 ag | FUS yeast rescue
COc1ccc(/C=C(/C#N)C(=O)c2c(Cl)cccc2Cl)cc1 | . | . | 7 | . | . | .
COc1ccc(C(C)(O)c2nc(-c3ccc(F)c(Cl)c3)cs2)cc1 (stereo not given) | -11% | ? | 3 | 18µM* | -32% | i
Cc1cccc2c(C(=O)O)cc(-c3ccco3)nc12 | . | . | 6 | . | . | .
Cc1ccc(C)c(S(=O)(=O)N2C(=S)NC(=O)C2C(C)C)c1 (stereo not given) | 12% | i | -10 | 35µM* | -15% | i
Cc1ccc(CN(C#N)c2nc(C)cc(C)n2)cc1 | 6% | i | -3 | 35µM* | i | i
COc1ccc([C@H]2CC(=O)C=C(c3cccc(OC)c3OC)C2)cc1OC | 0% | ? | 1 | 22µM* | -94% | i
COc1ccc(/C=N/NC(=O)c2ccc3c(c2)OCCO3)cc1[N+](=O)[O-] | -10% | i | -4 | -7% | -24% | .
O=C(NCc1ccccn1)Nc1ccc(Br)cc1Cl | 3% | i | -13 | 24% | i | i
CC1=C(C(=O)Nc2ccc(C)cc2Cl)C2(CCCCCC2)OC1=O | . | i | 1 | 29% | i | i
Cc1cc(C)nc(N(C#N)CCOc2ccc(Cl)cc2)n1 | -43% | i | -1 | 18µM* | 21%[57.5 µM] | i
COc1ccc([N+](=O)[O-])cc1NC(=O)CC(C)c1ccccc1 (stereo not given) | -1% | ? | -5 | 16µM* | -13%[57.5 µM] | i
Cc1ccc(Sc2ccc(NC(=O)CCl)cc2)cc1C | -35% | i | 4 | ? | -67% | i
Cc1oc2c(c1C(=O)c1ccccc1)C(=O)C(=O)c1ccccc1-2 | 21% | i | 33 | 16µM* | -12% | i
Cc1ccc(-c2ccc(CN3C(C)C(=O)N(Cc4cn(Cc5ccco5)nn4)CCS3(=O)=O)cc2)c(C)c1 (stereo not given) | ? | i | -7 | 35µM* | -19% | ?
CC(=O)C(=Cc1ccc(Cl)cc1)C(=O)c1ccccc1 | -58% | i | -4 | ? | -52% | i
O=C(Nc1ccc(F)cc1)c1ccccc1Oc1ccc(C(F)(F)F)cc1[N+](=O)[O-] | 14µM* | i | -4 | 22µM* | -35% | .
O=C(Nc1ccccc1N1CCCC1)c1ccc2c(c1)OCO2 | 0% | i | 2 | ? | -5%[57.5 µM] | i
O=C(O)Cn1cc(C(C(=O)O)N2CCN(c3ccccc3)CC2)c2ccc(F)cc21 (stereo not given) | . | . | 0 | . | . | .
NS(=O)(=O)c1ccc(Nc2c([N+](=O)[O-])cncc2[N+](=O)[O-])cc1 | -4% | i | -33* | -12% | -18% | i
Cc1c(C)n(CCC#N)c2ccc(Cl)cc12 | 20% | i | -2 | 13µM* | i | .
Cc1nc2c3ccccc3nn2c(C)c1CCC(=O)Nc1ccc(C#N)cc1 | . | . | 8 | . | . | .
Cc1cccc(OC(=O)c2ccccc2Cl)c1C | . | . | -3 | . | . | .
O=C(CN1C(=O)COc2ccc(S(=O)(=O)NC3CCCC3)cc21)Nc1ccc(F)c(Cl)c1 | . | i | 8 | -4% | -37% | 20µM*
CC(=O)C(C(C)=O)C(NC(=O)c1ccc(C)cc1)(C(F)(F)F)C(F)(F)F | . | . | 5 | . | . | .
N#Cc1nc(-c2ccc(F)cc2)oc1NCCc1ccc(F)cc1 | . | . | 9 | . | . | .
O=C(Nc1ccc(N2CCOCC2)cc1Cl)C1CCN(C(=O)OCc2ccccc2)CC1 | 0% | 10µM* | -2 | 0% | -1% | i
O=C(CSc1nnc(-c2ccc(F)cc2)o1)N1CCCc2ccccc21 | . | i | -6 | 20µM* | -16% | i
COc1ccc(NC(=O)Cc2c(C)c3ccc(O)c(C)c3oc2=O)c(OC)c1 | . | . | -4 | . | . | .
CCC(C)N=Cc1c(NCc2ccco2)nc2c(C)cccn2c1=O (stereo not given) | 2% | i | 0 | 18µM* | i | i

Screening data (PubChem BioAssay)
